# Reference: PubChem BioAssay
# Activity calls are given as the source filed them. How the calls were made is not given here.
# Assay: inhibitors of hydroxyurea-induced Chk1 phosphorylation, primary screen, imaging, HeLa, phospho-Chk1 antibody, percent positive cells (AID 1186)
# Conditions: hydroxyurea-induced phospho-Chk1 immunofluorescence imaging, higher = more signal
row,SMILES,z-score
1,CCCC=C(CCC)[C@@H](NC(=O)c1ccc(-c2ccccc2)cc1)c1ccc(C(=O)OC)cc1,0.125 (inactive)
2,COC(=O)[C@@]1(Cc2ccccc2)[C@H]2c3cc(C(=O)N4CCCC4)n(Cc4ccccn4)c3C[C@H]2CN1C(=O)c1ccccc1,-0.161 (inactive)
3,O=C(CS)NCCCCCNC(=O)[C@@H]1C[C@@H]2C(=O)N[C@@H](Cc3ccccc3)C(=O)N2[C@@H]1c1ccc(O)cc1,0.83 (inactive)
4,CC(C)C[C@@H]1NC(=O)[C@H]2C[C@@H](C(=O)NCCCCCCN(C)C)[C@@H](c3cccc(OCCO)c3)N2C1=O,-0.111 (inactive)
5,COCCCNC(=O)[C@@]1(CCS(=O)(=O)c2ccccc2)N=C(c2ccc(OCCCO)cc2)O[C@H]1c1ccccc1,-0.213 (inactive)
6,Cc1ccc(S[C@]2(C(=O)NCC(F)(F)F)CC(=O)N(Cc3ccccc3Cl)[C@@H]2c2ccc(CO)cc2I)cc1,0.395 (inactive)
7,O=C1O[C@@H](c2ccccc2)[C@@H](c2ccccc2)N2[C@@H](c3ccc(OCCO)cc3)[C@]3(C(=O)Nc4ccc(C#CCCO)cc43)[C@@H](C(=O)N3CCCCCCC3)[C@H]12,-0.148 (inactive)
8,CCOC(=O)C1=CCC(c2cc3ccccc3[nH]2)NC1 (stereo unspecified),0.437 (inactive)
9,O=C1NC(=O)C2C1C=CC(C(O)Cc1ccccc1)N2Nc1ccccn1 (stereo unspecified),-0.349 (inactive)
10,C#C[C@@H]1Oc2ccccc2S(=O)(=O)N2CCC[C@H]12,0.723 (inactive)
11,COc1ccc([Si](C)(C)[C@H]2[C@H](CCO)O[C@@]3(C(=O)N(Cc4cccc(NC(=O)[C@H](C)O)c4)c4ccccc43)[C@@H]2C)cc1,-1.95 (inactive)
